Measured values taken from PubChem BioAssay AID1159506 (National Center for Advancing Translational Sciences (NCATS), 2015).
In all, about 59,000 sequences were measured (the read-out: median about -0.00055, lowest 2% from about -2 on). The sample as a whole holds a higher share of the lowest values than the screen did.

Test: Identification of proteins required for the processing of the EWS-FLI1 nascent transcript;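 note: robust z of luciferase light less the median z of siRNAs with the same seed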
Conditions: TC32 Ewing sarcoma NR0B1-luc vs CMV-luc (EWS-FLI1 target promoter against control promoter), 48 h; screened at 20 nM (by protocol)
Summary of the method: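 Parallel TC32-NR0B1-luc and TC32-CMV-luc reverse transfections with 20 nM siRNA in RPMI-1640/10% FBS, luciferase measured 48 h later. Seed-adjusted z-scores from normalized, z-score-MAD transformed data; AllStars negative and siGL4 controls on each plate.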

Row | Sequence | seed-corrected z-score
1 | UAUGCUUGCAGUCCACUGG against DYNLT3 | 1.02
2 | UUAUGAACCCUGGAGCUCC against ADRB3 | 0.000803
3 | UAAUUAAUAUCGUCCAGAG against C6orf120 | -0.208
4 | UGAGUUUGAAGGUGAAUUC against TMEM207 | 0.374
5 | UUUCGGAAAUCUAGGCUGG against KANSL1 | 1.62
6 | UUUGAGGCCGUUGAGGGUG against ELAVL3 | -0.487
7 | UACGUUUUCAGAGUAUCAC against PDCD10 | 0.491
8 | UUCAUUAUUAUCUCAGGAG against RFC3 | -1.02
9 | UUCAGGACAAUCUUGUUCC against UBL5 | -0.0381
10 | AUUAUGAGCAUGCAGGUUC against ANKRD6 | 1.1
11 | UUCCGGUUCCUCAUCUUCU against NUCKS1 | -0.00682
12 | UAAAGGGAACGAAACACCC against HSPA1B | 1.45
13 | AAAGGAUCUCUCUGUAUUU against SNTN | 1.99
14 | UUAAUCACCUUGUCGUUGC against ALDH3A1 | -0.669
15 | UGAUGGUUGAAAUACUGGU against CITED2 | -2.05
16 | UUCUCAAUCAGCACGGCCC against GPX2 | -0.162
17 | AACAUAGCUAAAAUGAUCC against CLMN | -2.28
18 | UCCCGUACCAAGGGUAGCU against FAM78B | 0.456
19 | UUGGGAGUGAAAACAGAGG against OR8B2 | -3.41
20 | UACAGACAUAUGUACAUCC against CCDC12 | -2.89
21 | AUGUUGCCCACGUCCUUGG against RABIF | -3.06

Row | Sequence | seed-corrected z-score
22 | AAUGAGUAAAAAGUGAAUU against HTN1 | -0.556
23 | UUAUCUGCUUUAGAUUUGC against PYROXD1 | -0.293
24 | UUCAUACUGAAGAUUUUCC against ZNF157 | -0.0023
25 | UUGAGUAAGAGAUGGACCC against ZNF184 | -0.444
26 | AUACAUGCAGCUGUGGUUG against GABRB1 | -1.3
27 | AAACUUGUUUCUGCACAUG against OR2F1 | 1.3
28 | AACUGAUUAAAAUCAGAGG against PIGG | 0.269
29 | UCCGUGCACAUCUUAUAGG against HMG20B | 0.0817
30 | UGUUCUCCUGCAGUUAUCC against WFDC3 | -0.0122
31 | UUUCCUUCUGCUCUCGUGC against RCAN3 | 0.855
32 | UGCGUUUUCAGCUGGUUAC against MYNN | -3.83
33 | UGCGCUUACGCUUCUUACC against HIST1H2BB | -0.822
34 | UAAGUGAUUGGAGGUAAAG against LOC727775 | 0.67
35 | UAGGUGUGCAUCAUAGUAA against C11orf94 | -0.539
36 | AUGUGGAUCAGAAGUAUCA against OR2T10 | 0.476
37 | UUGUUGUCAAUGUUAAUCG against SNX29P1 | -0.677
38 | UGAGAGUUCAUAGCGUAUC against RCE1 | -0.494
39 | AUGGUUGCGGUAGAAGACG against PHYHIP | 0.484
40 | UCAGUUGUUACGCAAGGUG against PI16 | -0.652
41 | UAGCUGUCGAACACCCAGG against PDDC1 | 1.63
42 | UCAAGUCCGACUUGGAGCG against FAM110A | -0.0203

Row | Sequence | seed-corrected z-score
43 | UGUGGUUGAAGAGGCUUGU against TMEM39B | -2.3
44 | UGAGAUUUCUAUGUAACAC against SS18L2 | 0.356
45 | UUUCGUUGGACUUACUUGG against SPP1 | -0.831
46 | UUUGGAUGUACGUGUAUAC against DYRK4 | 0.282
47 | AUAGGUGCGACUCUCAUCC against SYMPK | -2.35
48 | UUAGUUCGUUCCUCUGUGC against PSMC5 | 1.1
49 | UUCGUGAACAGACAGAACU against OAS2 | -0.385
50 | UGUUGUUUACGUUCGAUUG against ADD3 | -0.745
51 | UCUCGGAUCAUGAUGUUGU against PIK3CD | 0.452
52 | UGGUCAUUUGGUAUGAGGC against CAPRIN2 | 0.0796
53 | AUCUUGGUGAUUUCGCGGC against NDN | -2.11
54 | UUCCUCUUCACCACGGUGU against CNNM3 | -0.123
55 | UUGCAUGCAAUGGUGAGGC against S100A10 | -1.4
56 | UUAACUUUCUCGAUAGAAC against SLC45A2 | 0.853
57 | UAUUGAAGGACUCCUGAUC against RAB1A | 0.0899
58 | AAUGAUUGCACUAAUCUUC against IK | -3.4
59 | UAACAUAAUUAUAACCUCC against ZNF716 | 0.757
60 | UAUUGUCCAAAUGCUCAGG against SALL1 | -0.159
61 | UCUGCGGUUACUCUCCAUC against TLX1 | -0.0327
62 | UACGUUUGCUUUGCGCUCG against NR0B1 | -0.672
63 | UCUGUUACUUCUGGUUUGC against BAAT | -0.229

Row | Sequence | seed-corrected z-score
64 | UUCGAAAUGCCUGAUAGCC against P3H2 | 0.287
65 | UUAAUUCUCGGAUGUGCUC against ANXA11 | 0.143
66 | UACUUUACAACAUAUGGGC against STK3 | -0.0972
67 | UUUCGUAUAGAGCUUCUCC against DNAJC5B | -0.0232
68 | UGAGUUUCCAUGCAUAGGA against GOLGA7 | -3.67
69 | UUAUCUAUACAAAGCAGAC against KLRC3 | -0.377
70 | UCUGAUCUCACGGAUGAAG against RASEF | 0.117
71 | UGAUUUCUGACCUCCAUUC against TMEM43 | 1.18
72 | AAAUGUACACCAUAUAAGC against ELOVL6 | -2.75
73 | AAAGAUGCAACCAAUGCUC against CDK3 | -0.134
74 | UUACGUUCAACCUUAGAUC against PHLPP1 | 0.355
75 | UGUACGAUGAAGGUCAUGC against SLC34A2 | -0.00732
76 | UCUGCACUUGUCAAUAUCC against MED10 | -0.53
77 | UGACUGGAUAUAUCCACUG against RAB20 | 0.37
78 | UCAUAGUUGAGCAAGGUGG against AOC3 | -0.116
79 | AAAACGAUCAAAAUCUGUC against RPL14 | -2.5
80 | UAUGGUUAGACCGCUUUCG against KIAA0408 | 0.0809
81 | AAUCUAACAAAUGAAGGUG against EIF2A | 0.719
82 | UUCUCACUCAUGUUGCCUC against ZNF768 | 0.198
83 | UCCUGCUACAUUUACAUCG against FERMT1 | -3.31
84 | UUGGUUGUCAGAGUAGGUG against HSPA1L | -2.39
